According to PubChem BioAssay:
For some assays here: Measured potencies and affinities stand elsewhere. The source made the active and inactive calls. Unless noted, how the calls were made is not given here.

Columns and labels:
[1] = antimalarial activity against Dd2 strain (AID 2302;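 active means growth inhibition above 50% at the single 2 µM test dose, taken to imply half-maximal potency below 2 µM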;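 further: 0% = DMSO untreated growth and 100% = chloroquine plus artemisinin killed control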); conditions: P. falciparum Dd2 in RBCs, LDH growth readout, 72 h; at 2 µM; hits give high values
[2] = HepG2 cytotoxicity, primary screen, cytotoxicity control for P. falciparum antimalarial project, cell-based, ATP luminescence (AID 2303;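 active means inhibition above 50%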;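 further: 0% = DMSO wells and 100% = digitonin-killed cells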); conditions: HepG2 viability, 24-48 h, at 10 µM, hits give high values
[3] = target: L-lactate dehydrogenase (Plasmodium falciparum (isolate CDC / Honduras)) (UniProt Q27743); test: PfLDH activity inhibition – cell lysate, 3D7 strain, counter-screen for P. falciparum growth inhibition project (AID 2304);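 further: 0% = vehicle and 100% = reference inhibitor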; conditions: P. falciparum 3D7 crude extract, LDH APAD/NBT absorbance; at 2 µM; hits give high values
Chain of L-lactate dehydrogenase (Plasmodium falciparum (isolate CDC / Honduras)) (Q27743 whole entry, looked up): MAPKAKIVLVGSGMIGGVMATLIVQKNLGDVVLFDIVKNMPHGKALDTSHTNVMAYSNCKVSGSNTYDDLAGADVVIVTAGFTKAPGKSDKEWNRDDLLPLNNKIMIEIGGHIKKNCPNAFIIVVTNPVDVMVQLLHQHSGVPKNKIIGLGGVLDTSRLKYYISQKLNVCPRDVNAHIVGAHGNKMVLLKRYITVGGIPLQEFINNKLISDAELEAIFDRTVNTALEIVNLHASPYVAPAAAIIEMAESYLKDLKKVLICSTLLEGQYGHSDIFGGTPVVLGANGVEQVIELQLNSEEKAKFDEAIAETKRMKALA

[4] = inhibition of 3D7 malaria parasite growth – strain 3D7 (AID 2306);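 further: 0% = DMSO wells and 100% = chloroquine plus artemisinin control wells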; conditions: P. falciparum 3D7 erythrocytic growth, LDH absorbance, 72 h; at 2 µM; hits give high values
[5] = target: Calcium-dependent protein kinase 1 (Plasmodium falciparum (isolate 3D7)) (UniProt P62344); test: PfCDPK1 kinase inhibitors, biochemical, TCAMS library (AID 1159585; cut-off not given, nearly all actives have IC50 up to about 0.98 µM;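 further: inhibitors leave more ATP so luminescence rises with inhibition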); conditions: recombinant PfCDPK1, Kinase-Glo ATP depletion luminescence
Chain of Calcium-dependent protein kinase 1 (Plasmodium falciparum (isolate 3D7)) (P62344 whole entry, looked up): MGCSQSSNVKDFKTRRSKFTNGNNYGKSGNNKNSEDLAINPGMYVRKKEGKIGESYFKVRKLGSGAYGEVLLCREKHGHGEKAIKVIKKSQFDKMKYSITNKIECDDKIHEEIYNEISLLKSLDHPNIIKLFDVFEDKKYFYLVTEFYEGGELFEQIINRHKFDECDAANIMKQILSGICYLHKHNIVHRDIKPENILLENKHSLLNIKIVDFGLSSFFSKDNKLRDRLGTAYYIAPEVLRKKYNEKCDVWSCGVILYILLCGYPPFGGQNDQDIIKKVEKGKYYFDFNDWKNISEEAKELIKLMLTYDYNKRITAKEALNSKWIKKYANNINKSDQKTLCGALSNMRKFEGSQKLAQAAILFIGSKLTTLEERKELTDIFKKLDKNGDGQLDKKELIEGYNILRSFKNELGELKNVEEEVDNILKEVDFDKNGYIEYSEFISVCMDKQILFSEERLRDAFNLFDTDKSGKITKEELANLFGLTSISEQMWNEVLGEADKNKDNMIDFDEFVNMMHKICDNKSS

[6] = target: Plasmodium falciparum protein kinase 6 (PK6, PF3D7_1337100) (UniProt Q8IDW1); test: PfPK6 kinase inhibitors, biochemical, TCAMS library (AID 1159586); conditions: recombinant PfPK6, Kinase-Glo ATP depletion luminescence
Chain of Plasmodium falciparum protein kinase 6 (PK6, PF3D7_1337100) (Q8IDW1 1-305): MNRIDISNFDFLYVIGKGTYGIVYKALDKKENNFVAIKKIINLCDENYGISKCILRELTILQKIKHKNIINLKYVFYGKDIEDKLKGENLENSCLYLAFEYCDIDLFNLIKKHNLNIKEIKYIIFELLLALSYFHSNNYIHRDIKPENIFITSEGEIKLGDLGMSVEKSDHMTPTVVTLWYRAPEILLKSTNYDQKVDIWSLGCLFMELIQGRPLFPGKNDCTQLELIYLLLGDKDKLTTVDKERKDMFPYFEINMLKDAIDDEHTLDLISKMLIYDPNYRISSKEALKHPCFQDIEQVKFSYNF

[7] = target: Protein kinase 7 (PK7), Plasmodium falciparum 3D7 (PF3D7_0213400) (UniProt Q7YTF7); test: inhibition of Plasmodium PK7 catalytic activity – biochemical, TCAMS antimalarial set, Kinase-Glo luminescence (AID 1159587); conditions: recombinant PfPK7, Kinase-Glo ATP depletion luminescence
Chain of Protein kinase 7 (PK7), Plasmodium falciparum 3D7 (PF3D7_0213400) (Q7YTF7 1-343): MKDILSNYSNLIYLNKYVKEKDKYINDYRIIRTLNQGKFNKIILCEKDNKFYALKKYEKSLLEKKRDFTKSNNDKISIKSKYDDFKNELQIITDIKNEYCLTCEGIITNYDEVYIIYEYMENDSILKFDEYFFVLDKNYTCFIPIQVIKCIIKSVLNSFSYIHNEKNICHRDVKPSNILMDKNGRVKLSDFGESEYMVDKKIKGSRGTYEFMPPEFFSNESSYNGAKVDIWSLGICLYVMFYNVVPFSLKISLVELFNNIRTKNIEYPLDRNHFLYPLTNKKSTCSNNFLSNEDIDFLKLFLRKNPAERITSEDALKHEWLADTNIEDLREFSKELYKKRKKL

[8] = target: Calcium-dependent protein kinase 4 (Plasmodium falciparum (isolate 3D7)) (UniProt Q8IBS5); test: PfCDPK4 kinase inhibitors, biochemical, TCAMS library (AID 1159588; cut-off not given, nearly all actives have IC50 up to about 0.91 µM); conditions: recombinant PfCDPK4, Kinase-Glo ATP depletion luminescence
Chain of Calcium-dependent protein kinase 4 (Plasmodium falciparum (isolate 3D7)) (Q8IBS5 whole entry, looked up): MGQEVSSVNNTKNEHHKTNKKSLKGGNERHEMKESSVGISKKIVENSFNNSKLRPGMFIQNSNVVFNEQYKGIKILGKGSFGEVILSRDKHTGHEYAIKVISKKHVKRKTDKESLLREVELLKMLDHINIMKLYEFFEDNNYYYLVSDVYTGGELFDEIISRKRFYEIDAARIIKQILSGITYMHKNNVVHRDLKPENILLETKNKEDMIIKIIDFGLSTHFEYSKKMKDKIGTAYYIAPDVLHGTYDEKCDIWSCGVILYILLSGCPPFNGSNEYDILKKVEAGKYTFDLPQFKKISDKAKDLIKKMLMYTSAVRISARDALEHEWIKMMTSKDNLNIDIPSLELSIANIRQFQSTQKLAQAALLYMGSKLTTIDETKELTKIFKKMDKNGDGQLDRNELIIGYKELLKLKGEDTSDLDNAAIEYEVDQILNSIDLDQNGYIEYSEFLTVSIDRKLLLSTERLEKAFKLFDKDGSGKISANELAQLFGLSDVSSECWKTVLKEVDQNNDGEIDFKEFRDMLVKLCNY

COc1ccc2nccc([C@@H](O)CN3CCC(NCc4ccc5c(c4)NC(=O)CS5)CC3)c2n1
active: growth inhibition [4] 101%
inactive: growth inhibition [1] 34% | inhibition [2] 1% | inhibition [3] -3% | outcome [5] | outcome [6] | outcome [7] | outcome [8]

OC1CCCN(Cc2ccc(-c3ccc(-c4nc5ccc(F)cc5[nH]4)s3)cc2)C1 (stereo not given)
inactive: inhibition [2] 40% | inhibition [3] -5% | outcome [5] | outcome [6] | outcome [7] | outcome [8]
active: growth inhibition [1] 99% | growth inhibition [4] 100%

CCC1(CC)CN(c2ccccc2)c2ccc(O)cc2S(=O)(=O)C1CC(C)C (stereo not given)
active: growth inhibition [1] 89% | growth inhibition [4] 96%
inactive: inhibition [2] -7% | inhibition [3] 2% | outcome [5] | outcome [6] | outcome [7] | outcome [8]

Cc1cc(N2CCCC2)nc(Nc2ccc(NC(=O)C(C)Oc3ccccc3)cc2)n1 (stereo not given)
active: growth inhibition [1] 58% | growth inhibition [4] 101%
inactive: inhibition [2] 42% | inhibition [3] -1% | outcome [5] | outcome [6] | outcome [7] | outcome [8]

Cc1cc(NN=Cc2cccc(Cl)c2)c2ccccc2n1
inactive: inhibition [2] 22% | inhibition [3] 0% | outcome [5] | outcome [6] | outcome [7] | outcome [8]
active: growth inhibition [1] 100% | growth inhibition [4] 100%

Cc1cc(NN=Cc2ccc(F)cc2)c2ccc(C(F)(F)F)cc2n1
inactive: growth inhibition [1] 24% | inhibition [2] 4% | inhibition [3] -2% | outcome [5] | outcome [6] | outcome [7] | outcome [8]
active: growth inhibition [4] 95%

CC(C#N)Cc1ccc(-c2cnc(N)c3cc(-c4ccnc(N)n4)ccc23)cc1 (stereo not given)
active: growth inhibition [1] 62% | inhibition [2] 56% | growth inhibition [4] 96%
inactive: inhibition [3] 0% | outcome [5] | outcome [6] | outcome [7] | outcome [8]

N#Cc1cccc(-c2ccc(C(=O)Nc3ccc4c(c3)CCN(C3CCC3)CC4)cn2)c1
active: growth inhibition [4] 96%
inactive: growth inhibition [1] 5% | inhibition [2] 26% | inhibition [3] -2% | outcome [5] | outcome [6] | outcome [7] | outcome [8]

C=CCc1cc(Cc2cnc(N)nc2N)c2ccc(C)nc2c1OC
inactive: growth inhibition [1] -1% | inhibition [2] 11% | inhibition [3] -4% | outcome [5] | outcome [6] | outcome [7] | outcome [8]
active: growth inhibition [4] 96%

CC1(C)C(=O)Nc2ccc3c(c21)CC1SC(=O)NN=C31 (stereo not given)
active: growth inhibition [1] 92% | growth inhibition [4] 96%
inactive: inhibition [2] 6% | inhibition [3] -1% | outcome [5] | outcome [6] | outcome [7] | outcome [8]

CN(C)CC1CCCN1Cc1ccccc1-c1cnn(C)c(=O)c1Oc1cccc(C#N)c1 (stereo not given)
active: growth inhibition [4] 92%
inactive: growth inhibition [1] 15% | inhibition [2] 26% | inhibition [3] 4% | outcome [5] | outcome [6] | outcome [7] | outcome [8]

Cc1cc(NN=Cc2ccccc2Cl)c2cc(C(F)(F)F)ccc2n1
inactive: inhibition [2] -4% | inhibition [3] -4% | outcome [5] | outcome [6] | outcome [7] | outcome [8]
active: growth inhibition [1] 75% | growth inhibition [4] 100%

Cc1nc(N)nc(N)c1Oc1cccc(Cl)c1
active: growth inhibition [4] 94%
inactive: growth inhibition [1] -3% | inhibition [2] 49% | inhibition [3] 3% | outcome [5] | outcome [6] | outcome [7] | outcome [8]

CCN(CC)CCN(CCCc1ccc(-c2ccc(C(F)(F)F)cc2)cc1)C(=O)Cn1c(CCc2cccc(F)c2F)nc(=O)c2c1CCC2
inactive: growth inhibition [1] 27% | inhibition [2] 38% | inhibition [3] -2% | outcome [5] | outcome [6] | outcome [7] | outcome [8]
active: growth inhibition [4] 92%

Nc1nc(N)c2c(ccc3c2ccn3Cc2ccc(F)cc2)n1
inactive: inhibition [3] 1% | outcome [5] | outcome [6] | outcome [7] | outcome [8]
active: growth inhibition [1] 96% | inhibition [2] 66% | growth inhibition [4] 97%

CC1CN=C(c2ccc(NC(=O)c3ccc(C(=O)Nc4ccc(C5=NCC(C)N5)cc4)cc3)cc2)N1 (stereo not given)
active: growth inhibition [1] 100% | growth inhibition [4] 99%
inactive: inhibition [2] 15% | inhibition [3] -7% | outcome [5] | outcome [6] | outcome [7] | outcome [8]

CN1CCN(CCCN(Cc2csc(-c3ccc(CNCc4ccccc4)cc3)n2)S(=O)(=O)c2cccc3cccnc23)CC1
active: growth inhibition [4] 89%
inactive: growth inhibition [1] 32% | inhibition [2] 5% | inhibition [3] 1% | outcome [5] | outcome [6] | outcome [7] | outcome [8]

Cc1cccc2[nH]c(-c3cccc(-c4ccc(CNCCCN5CCCC5=O)cc4)c3)nc12
active: growth inhibition [4] 101%
inactive: growth inhibition [1] 38% | inhibition [2] 5% | inhibition [3] 2% | outcome [5] | outcome [6] | outcome [7] | outcome [8]

NC(N)=NCCN(Cc1ccccc1)c1ccc(Cl)cc1
inactive: inhibition [2] -7% | inhibition [3] -3% | outcome [5] | outcome [6] | outcome [7] | outcome [8]
active: growth inhibition [1] 99% | growth inhibition [4] 100%

O=C(NCC1CCN(Cc2cccc(F)c2)C1)c1cc(-c2cccc(C(F)(F)F)c2)cs1 (stereo not given)
inactive: growth inhibition [1] 10% | inhibition [2] 31% | inhibition [3] -2% | outcome [5] | outcome [6] | outcome [7] | outcome [8]
active: growth inhibition [4] 96%

CN(C)CC(=O)Nc1cccc(Nc2nccc(NCC(O)c3ccccc3)n2)c1 (stereo not given)
inactive: growth inhibition [1] 3% | inhibition [2] 30% | inhibition [3] -5% | outcome [5] | outcome [6] | outcome [7] | outcome [8]
active: growth inhibition [4] 102%

CCCCCCC(C)c1cc(O)c2c(c1)OC(C)(C)C=C2c1ccncc1 (stereo not given)
active: growth inhibition [4] 98%
inactive: growth inhibition [1] 29% | inhibition [2] -7% | inhibition [3] 0% | outcome [5] | outcome [6] | outcome [7] | outcome [8]

COc1cc(CNCCCCCCNCc2cc(OC)c3ccccc3c2OC)c(OC)c2ccccc12
active: inhibition [2] 99% | growth inhibition [4] 102%
inactive: growth inhibition [1] 40% | inhibition [3] -2% | outcome [5] | outcome [6] | outcome [7] | outcome [8]

Cc1cnc(CNCc2ccc(S(=O)(=O)Nc3ccc(Oc4cccc(Cl)c4)cc3)cc2)cn1
inactive: growth inhibition [1] -1% | inhibition [2] 4% | inhibition [3] 7% | outcome [5] | outcome [6] | outcome [7] | outcome [8]
active: growth inhibition [4] 97%

Cc1cccc2[nH]c(-c3cccc(-c4ccc(NC(=O)NCc5ccccc5)cc4)c3)nc12
active: growth inhibition [4] 101%
inactive: growth inhibition [1] 47% | inhibition [2] 35% | inhibition [3] -2% | outcome [5] | outcome [6] | outcome [7] | outcome [8]

CCCCOc1c(CNCCCCCCNCc2ccc3ccccc3c2OCCCC)ccc2ccccc12
inactive: inhibition [3] 7% | outcome [5] | outcome [6] | outcome [7] | outcome [8]
active: growth inhibition [1] 89% | inhibition [2] 99% | growth inhibition [4] 96%

CN1CCCN(Cc2ccc(-c3cccc(NC(=O)c4cccc(Cl)c4)c3)cc2)CC1
active: growth inhibition [4] 100%
inactive: growth inhibition [1] 32% | inhibition [2] 33% | inhibition [3] -3% | outcome [5] | outcome [6] | outcome [7] | outcome [8]

COc1cc(Cc2cnc(N)nc2N)cc(OCCn2ccccc2=O)c1OC
active: growth inhibition [4] 97%
inactive: growth inhibition [1] -3% | inhibition [2] 4% | inhibition [3] 2% | outcome [5] | outcome [6] | outcome [7] | outcome [8]

O=[N+]([O-])c1ccc(NC(=NCCOc2ccccc2)Nc2ccccc2Br)c(O)c1
inactive: inhibition [2] 6% | inhibition [3] -9% | outcome [5] | outcome [6] | outcome [7] | outcome [8]
active: growth inhibition [1] 70% | growth inhibition [4] 88%

COC(=O)c1ccc(CCCNCC(O)c2cccc(C(F)(F)F)c2)cc1 (stereo not given)
active: growth inhibition [1] 88% | growth inhibition [4] 97%
inactive: inhibition [2] 0% | inhibition [3] 4% | outcome [5] | outcome [6] | outcome [7] | outcome [8]

O=C(Nc1ccc(OC2CCN(Cc3ccc(F)cc3)CC2)c(Cl)c1)c1cccs1
inactive: inhibition [2] 7% | inhibition [3] -1% | outcome [5] | outcome [6] | outcome [7] | outcome [8]
active: growth inhibition [1] 96% | growth inhibition [4] 95%

CC(=O)Nc1cccc(C(=O)Nc2cccc(-c3ccc(-c4nc5ccc(C(F)(F)F)cc5[nH]4)s3)c2)c1
active: inhibition [2] 80% | growth inhibition [4] 98%
inactive: growth inhibition [1] 46% | inhibition [3] -3% | outcome [5] | outcome [6] | outcome [7] | outcome [8]

CC(=O)Nc1ncc(C(=O)Nc2ccc(-c3cccc(-c4nc5ccc(F)cc5[nH]4)c3)cc2)s1
active: growth inhibition [1] 85% | growth inhibition [4] 102%
inactive: inhibition [2] 47% | inhibition [3] -3% | outcome [5] | outcome [6] | outcome [7] | outcome [8]

Cc1ccc(C(=O)Nc2ccc(F)cc2)cc1-c1nc(NC2CC(C)(C)NC(C)(C)C2)nc2c1ccc(=O)n2-c1c(F)cccc1F
active: growth inhibition [1] 96% | growth inhibition [4] 89%
inactive: inhibition [2] 16% | inhibition [3] -2% | outcome [5] | outcome [6] | outcome [7] | outcome [8]

O=S(=O)(c1cc(Cl)sc1Cl)N(CCC(O)(C(F)(F)F)C(F)(F)F)Cc1cccc(O)c1
active: growth inhibition [1] 97% | growth inhibition [4] 98%
inactive: inhibition [2] -4% | inhibition [3] 5% | outcome [5] | outcome [6] | outcome [7] | outcome [8]

OC(CNC1CCCCC1)Cn1c2ccccc2c2ccccc21 (stereo not given)
inactive: inhibition [2] 11% | inhibition [3] 0% | outcome [5] | outcome [6] | outcome [7] | outcome [8]
active: growth inhibition [1] 92% | growth inhibition [4] 97%

Fc1ccc(CNc2ncc(-c3ccsc3)c(-c3nccs3)n2)cc1
inactive: inhibition [2] 7% | inhibition [3] -2% | outcome [5] | outcome [6] | outcome [7] | outcome [8]
active: growth inhibition [1] 77% | growth inhibition [4] 94%

CCCCN(CCCC)Cc1cc2ccccc2cc1O
inactive: inhibition [2] 9% | inhibition [3] -6% | outcome [5] | outcome [6] | outcome [7] | outcome [8]
active: growth inhibition [1] 98% | growth inhibition [4] 100%

O=C(Nc1ccc2c(c1)CCN(C1CCC1)CC2)c1cn(-c2ccccc2)nc1-c1ccccc1
active: growth inhibition [4] 103%
inactive: growth inhibition [1] 10% | inhibition [2] 38% | inhibition [3] 3% | outcome [5] | outcome [6] | outcome [7] | outcome [8]

O=C(NCc1ccccc1)c1nn(CCCN2CCC(N3CCCC3)CC2)cc1-c1ccc(Cl)c(Cl)c1
inactive: inhibition [2] 29% | inhibition [3] 0% | outcome [5] | outcome [6] | outcome [7] | outcome [8]
active: growth inhibition [1] 89% | growth inhibition [4] 103%
